High-throughput results: PubChem, several laboratories
Wnt act: Wnt/beta-catenin pathway activators, primary screen, cell-based, plate reader, single point | Wnt/beta-catenin reporter cell assay, activator | activation, % at 9.35 µM | actives 1.2% (n = 300,000) | AID 743398, 2014; in the data active = activation above about 30%, passing the limit was not always enough; inconclusive = no clear call, values can overlap the other calls;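 note: 0% = neutral control wells and 100% = positive control wells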
esBAF inh: Bmi1 luciferase reporter increase in mESCs, primary screen, esBAF inhibitor project, mouse ES cells, Bmi1 luciferase knock-in, single point | 24 h; 100% = twice the neutral-well signal | reporter increase, % at 12.5 µM | actives 2% (n = 350,000) | AID 602393, 2012; in the data active = activation above about 40%; inconclusive = no clear call, values can overlap the other calls;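 note: 0% = median of the plate's neutral control wells and 100% = double that signal; a rise in the Bmi1 reporter signal indicates esBAF inhibition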
HSF-1 act: HSF-1 activators, primary screen, NIH3T3-HGL cells, MG132 stress, luminescence, single point; activation, % at 9 µM; actives 1.7% (n = 300,000); AID 504408, 2011; NIH3T3-HGL HSF-1 luciferase reporter, 8 h; 100% = twice DMSO control signal;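 active = mean replicate activation of at least 50% with a set share of replicates each reaching 50%; inconclusive = only one of those two conditions met; inactive = mean below 50% and too few replicates reaching it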;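 note: 0% = median of the neutral control wells and 100% = twice that signal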
MITF act: activators of MITF-driven TRPM1 promoter reporter, primary screen, cell-based, SK-MEL-5, luciferase, single point; SK-MEL-5 TRPM1-promoter luciferase, 24 h; % of positive control, neutral wells = 0; activation, % at 12.5 µM; actives 0.75% (n = 300,000);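 active = mean activation of at least 80% with every replicate also reaching 80%; inconclusive = mean reaches 80% but some replicate falls short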;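 note: 0% = neutral control wells and 100% = parthenolide positive control wells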
HSF1 inh: HSF1 inhibitors in luciferase reporter cells, primary screen, cell-based, NIH3T3, luminescence; actives 0.77% (n = 300,000); activity change, negative = inhibition, % at 7.5 µM (by protocol); NIH3T3-HGL HSE-luciferase, MG132-induced, luminescence 8 h; hits give low values;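 active = more than half of replicate wells show activity change below -50%, luminescence cut by over half; inconclusive = some wells, but at most half, below -50%; inactive = no replicate well below -50%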;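 note: luciferase reports HSF-1 transcriptional activity via heat shock element; 0% = median of DMSO wells and -100% = zero luminescence signal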
SMARCA2 activ: SMARCA2 (BRM) function activators, primary screen, cell-based, luminescence, high throughput. MG213 cells, MMTV-luciferase reporter, dexamethasone, overnight. activation, % at 9.1 µM. actives 1% (n = 370,000). AID 652017, 2013; in the data active = activation above about 7.8%;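 note: 0% = vehicle wells and 100% = reference activator wells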
* = called active by the depositor; ? = inconclusive; . = not tested or not shown. The list is not random: actives were taken first. Their share in the collection is about 4.3%.

SMILES	Wnt act	esBAF inh	HSF-1 act	MITF act	HSF1 inh	SMARCA2 activ
CC(C)CC(NC(=O)CCC(=O)OCC(=O)[C@@]1(O)CCC2[C@@H]3CCC4=CC(=O)C=C[C@]4(C)C3[C@@H](O)C[C@@]21C)C(=O)O (stereo not given in full)	0	-4	-56	16	-53*	-2
C[C@@H]1CN([C@@H](C)CO)S(=O)(=O)c2ccc(C#CC3(O)CCCC3)cc2O[C@H]1CN(C)C(=O)c1ccccc1	.	4	.	.	.	.
COC(=O)c1cn(NC(=O)CCC2CCCC2)c(=O)c2ccccc12	-4	-7	-81	-2	-77*	-4
NNC(=O)c1nn(-c2ccc(Cl)cc2)cc1O	3	-1	-72	-11	-70*	-1
C[C@@H]1CN([C@@H](C)CO)S(=O)(=O)c2ccc(-c3ccc(F)cc3)cc2O[C@@H]1CN(C)C(=O)c1ccccc1F	.	8	.	.	.	.
C[C@@H]1CN([C@@H](C)CO)C(=O)c2cc(NC(=O)CCCN(C)C)ccc2O[C@H]1CN(C)C(=O)Nc1cccc2ccccc12	.	-1	.	.	.	.
CCCC(=O)Nc1ccc2c(c1)OC[C@@H](C)N(Cc1cccc(F)c1)C[C@H](C)[C@H](OC)CN(C)C2=O	.	2	.	.	.	.
CCOC(=O)c1cccc(NC(=O)c2cnc3ccccc3n2)c1	-4	53*	-1	28	7	5
CCOC(=O)C(NS(=O)(=O)c1ccc(Br)cc1)C(C)C (stereo not given)	1	.	55*	14	24	.
COCC#Cc1cnc2c(c1)C(=O)N([C@@H](C)CO)C[C@H](C)[C@@H](CN(C)C(=O)c1cnccn1)O2	.	3	.	.	.	.
N=C1C(c2nc3ccccc3s2)=C(O)CN1Cc1ccco1	.	53*	7	88*	-1	7
CN(C)CCCNC(=O)C[C@H]1CC[C@@H](NC(=O)Cc2cccnc2)[C@@H](CO)O1	.	-2	.	.	.	.
CN(C)/C=C/C(=O)/C=C/c1ccc(Cl)cc1Cl	?	.	16	92*	10	5
C[C@@H]1CN([C@@H](C)CO)C(=O)c2cc(NS(C)(=O)=O)ccc2O[C@@H]1CN(C)Cc1ccc(Cl)c(Cl)c1	.	5	.	.	.	.
CCCC#Cc1ccc2c(c1)O[C@@H](CN(C)C(=O)Nc1ccc(OC)cc1)[C@H](C)CN([C@H](C)CO)S2(=O)=O	.	-1	.	.	.	.
CC1CCN(C(=O)c2cc(-c3ccccc3O)on2)CC1	63*	35	34	104*	36	4
c1cncc(-c2nc3c(ccc4ccccc43)[nH]2)c1	13	52*	33	13	12	6
CCOc1ccc(NC(=O)NC2CCCCCCC2)cc1	0	59*	.	77	.	1
Cc1ccc(NCC(=O)N/N=C/c2cc3ccccc3nc2Cl)cc1	.	61*	-13	.	-11	7
O=C(C[C@@H]1C[C@H]2c3cc(NS(=O)(=O)c4ccc(F)cc4)ccc3O[C@H]2[C@@H](CO)O1)NCc1cccc(F)c1	.	11	.	.	.	.
O=C(O)c1ccccc1SCc1cn2cc(Cl)ccc2n1	43*	.	-23	-6	1	5
Cc1ccccc1C(=O)NC(=S)Nc1ccccc1[N+](=O)[O-]	.	31	58*	37	10	.
CNC[C@@H]1Oc2ccc(NC(=O)C3CCCCC3)cc2C(=O)N([C@@H](C)CO)C[C@@H]1C	.	2	.	.	.	.
COc1ccc(-c2csc(NC3OC(=O)c4c3ccc(OC)c4OC)n2)cc1OC (stereo not given)	6	.	60*	.	43	-2
S=C(NCc1ccccc1)NCc1ccco1	-3	-12	56*	3	18	-1
SMILES	Wnt act	esBAF inh	HSF-1 act	MITF act	HSF1 inh	SMARCA2 activ
Cn1c(SCC(=O)NNC(=O)Nc2ccc(Cl)cc2)nnc1-c1ccccc1	2	.	56*	.	15	-1
CC(=O)N(Cc1cc2c(C)cc(C)cc2[nH]c1=O)C1CCCCC1	.	6	31	-5	8	-1
CCc1cc(C(=O)COc2ccc(F)cc2)c(O)cc1O	42*	.	36	44	14	6
COC(=O)CN1C(c2cccc(Cl)c2)=Nc2ccc(Cl)cc2C1c1ccccc1 (stereo not given)	-3	.	64*	-2	42	-4
O=C(COc1ccc(F)cc1Cl)NC1CCCCCC1	40*	?	.	?	.	-2
Cc1ccc(COc2ccc3c(c2)OCO3)cc1	33*	21	59*	60	51	7
COc1ccc(C2=NCN(c3ccc(C)cc3)C(=S)N2)cc1	.	.	?	60	27	3
CC(C)Cc1ccc(-c2cc3nc(NCC4CC4)ccn3n2)cc1	-1	83*	.	.	.	-1
O=C1C=C(c2cc3ccccc3s2)CCC1	26	74*	30	106*	29	3
CCOCc1c(C(=O)OCC(=O)/C(C#N)=C(\C)N)oc2ccccc12	-1	.	.	2	.	0
COc1ccc(S(=O)(=O)N(C)C[C@H]2Oc3ccc(NS(=O)(=O)c4cccs4)cc3C(=O)N([C@@H](C)CO)C[C@@H]2C)cc1	.	-1	.	.	.	.
O=C(Nc1ccc2c(c1)[C@H]1C[C@H](CC(=O)N3CCc4ccccc4C3)O[C@@H](CO)[C@H]1O2)Nc1ccccc1F	.	-17	.	.	.	.
O=C(Oc1ccc(-c2cnc3ccccc3n2)cc1)c1ccco1	69*	8	9	?	11	5
C[C@@H]1CN([C@@H](C)CO)C(=O)Cc2cc(NC(=O)Nc3ccc4c(c3)OCO4)ccc2O[C@@H]1CN(C)S(=O)(=O)c1ccccc1	.	-2	.	.	.	.
CCOc1ccc(C(=O)Nc2ccc3c(c2)OCCO3)cc1	-3	-10	118*	.	69	3
CC(C)(C)c1ccc(C(=O)Nc2ccc([N+](=O)[O-])cn2)cc1	.	.	54*	107*	38	2
Clc1ccc(OCCN2CCCCC2)cc1Cl	.	6	14	2	-3	-1
CN1CCN(C(=O)C[C@@H]2C=C[C@@H](NC(=O)c3ccc4c(c3)OCO4)[C@H](CO)O2)CC1	.	3	.	.	.	.
CCNC(=O)C[C@H]1CC[C@H]2[C@H](COc3ccc(NC(=O)Nc4cccc(F)c4)cc3C(=O)N2C)O1	.	-5	.	.	.	.
CCCCN(C)S(=O)(=O)c1ccc(C(=O)N=c2sc3cc(NC(C)=O)ccc3n2C)cc1	39*	.	12	2	3	-2
CC1CC1C(=O)Nc1nc(-c2ccccn2)cs1 (stereo not given)	-2	51*	12	18	5	2
COc1ccc(-c2cnc3c(c2)C(=O)N([C@H](C)CO)C[C@@H](C)[C@@H](CN(C)C(=O)C2CCCCC2)O3)cc1	.	-6	.	.	.	.
CN1CCN(S(=O)(=O)c2ccc3ccccc3c2)CC1	-2	-5	-6	1	-1	2
